GSH fluor: compound fluoresces at 488/530 nm on GSH beads | fluorescence (KMESF) at 10 µM | GSH beads flow cytometry, compound fluorescence 488/530 nm; hits give high values | 190,000 tested, 0.25% active; in the data active = fluorescence above about 89;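 note: glutathione beads carrying GST-tagged Bcl family fusion proteins plus one bare bead set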
PGE2 EP2 inh: EP2 receptor (human) inhibition. C6 glioma cells expressing human EP2, cAMP TR-FRET; cells stimulated with saturating PGE2. inhibition, % at 25 µM. AID 1422. 260,000 tested, 0.52% active;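 active = percent inhibition above 40 after rounding to a whole number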;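 note: rat C6 glioma host cells with rolipram phosphodiesterase inhibitor present; the protocol text gives 20 µM as final concentration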
Target sequence (P43116 whole entry, looked up): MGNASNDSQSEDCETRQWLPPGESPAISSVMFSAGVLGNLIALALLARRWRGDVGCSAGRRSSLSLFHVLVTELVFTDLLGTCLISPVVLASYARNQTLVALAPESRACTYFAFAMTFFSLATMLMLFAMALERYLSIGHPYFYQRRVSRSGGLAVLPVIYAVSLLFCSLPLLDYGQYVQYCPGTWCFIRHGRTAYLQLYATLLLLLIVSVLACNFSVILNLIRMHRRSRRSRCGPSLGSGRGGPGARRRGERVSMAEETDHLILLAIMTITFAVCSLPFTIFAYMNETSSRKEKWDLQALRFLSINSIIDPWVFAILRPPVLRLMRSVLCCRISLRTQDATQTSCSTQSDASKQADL
Efa HMGR inh: inhibitors of class II HMG-CoA reductase from Enterococcus faecalis. AID 1066. 190,000 tested, 0.41% active. inhibition, % at 10 µM. purified E. faecalis HMGR, NADPH absorbance 340 nm kinetic;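 active = inhibition above a set limit, the median over all tested compounds plus 3 SD, cut at about 9.5% in these data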;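 note: enzyme runs in reverse so mevalonate oxidation gives rising NADPH absorbance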
Avidin bead fluor: avidin bead compound fluorescence profile | fluorescence (KMESF) at 10 µM | 220,000 tested, 0.38% active | Avidin beads, compound fluorescence 488/530 nm, flow cytometry; hits give high values; in the data active = fluorescence above about 47
EP2 mod: modulators of human EP2 prostaglandin E2 receptor. AID 940. EP2-expressing cells, cAMP HTRF FRET, PGE2 co-stimulation. 260,000 tested, 0.83% active. induction, % at 25 µM. P43116;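 active = compounds whose cAMP rise, as percent of the full-agonist control response, exceeds 60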;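 note: rat C6 glioma line stably carrying human EP2 under a CMV promoter; the protocol text gives 20 µM as final concentration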
Numbers stand for hits; – = inactive; · = no result given; ! = not confirmed by another sample. Only some compounds are listed: those with a hit (about 2.1% of all), similar ones and a draw of the others.

SMILES | GSH fluor | PGE2 EP2 inh | Efa HMGR inh | Avidin bead fluor | EP2 mod
C=CCSc1nc2ccccc2c(=O)n1CCc1ccccc1 | · | – | · | · | 70
CCc1ccc2[nH]c(=O)c(CN(Cc3cccs3)C(CC)c3nnnn3C(C)(C)CC)cc2c1 (stereo unspecified) | · | – | · | · | 60.8
Cc1ccc(C)c(N2CCN(C(c3cc4cc(C)cc(C)c4[nH]c3=O)c3nnnn3C(C)(C)C)CC2)c1 (stereo unspecified) | · | – | · | · | –
CCCC(c1nnnn1C(C)(C)CC)N(Cc1ccccc1)Cc1cc2cc(C)cc(C)c2[nH]c1=O (stereo unspecified) | · | – | · | · | –
COc1ccc(-c2cc(-c3ccc(O)cc3)nc(N)c2C#N)cc1OC | – | 40.2! | – | – | –
Cc1oc(C2CC2)cc1C(=O)N1CCCC1c1nc2ccccc2[nH]1 (stereo unspecified) | · | · | · | · | –
CC(C)(C)c1ccc(S(=O)(=O)/C=C/C#N)cc1 | · | 96.6 | · | · | –
COc1ccc(N=c2oc3cc(O)ccc3cc2C(=O)Nc2ccccn2)cc1OC | – | 43 | – | – | –
Nc1nc(-c2cc(-c3cccc4ccccc34)nc(N)n2)cc(-c2cccc3ccccc23)n1 | · | 57 | · | · | –
C=CCn1c2cc(C)sc2c2cnn(Cc3cccnc3)c(=O)c21 | · | · | · | · | –
Cc1cc(C)c(S(=O)(=O)c2ccccc2)c(OC(=O)c2c(F)cccc2F)n1 | – | – | 13.5 | – | –
O=C(Nc1ccc(OCC(F)(F)C(F)F)c(C(F)(F)F)c1)c1ccccc1 | · | 44.7 | · | · | ·
Cc1cc(C)c2cc3c(nc2c1)OCC(=O)N(Cc1cccs1)C3 | · | · | · | · | –
CCn1c2cc(C)sc2c2cnn(CCc3ccccc3)c(=O)c21 | · | · | · | · | –
COc1ccc(C2(NCc3ccc(OCc4c(C)noc4C)c(OC)c3)CC2)cc1 | · | – | · | · | –
Cc1ccc2nsnc2c1N | – | – | 18 | – | –
CCC(c1nnnn1C(C)(C)C)N(CCc1ccccc1)Cc1cc2cc(C)ccc2[nH]c1=O (stereo unspecified) | · | – | · | · | –
C=CCN1CCN(C(c2ccc(OC)c(OC)c2)c2nnnn2Cc2ccc(OC)cc2)CC1 (stereo unspecified) | · | – | · | · | –
O=C(O)C1CC=CCC1C(=O)Nc1cccc(Cl)c1 (stereo unspecified) | 277 | – | – | – | –
Cn1ccnc1C1(O)CC2CCC(C1)N2C(=O)c1ccccc1-c1ccccc1 (stereo unspecified) | · | · | · | · | –
CSc1ncc(C(=O)NCc2noc(-c3ccccc3)n2)cn1 | · | – | · | · | –
COc1ccc(C2(O)CCN(CC(O)c3ccc4c(c3)OCCO4)CC2)cc1 (stereo unspecified) | · | – | · | · | –
Nc1nc2c(c(=O)[nH]1)N[C@H](CCNc1ccc(C(=O)O)cc1)CN2 | · | 48.6 | · | · | –
O=C(O)c1cc(NCc2ccccc2C(F)(F)F)ccc1N1CCOCC1 | – | – | – | 52 | –
O=C(N/N=C/c1cc(Br)cc(Br)c1O)c1cccc(N2CCCC2=O)c1 | – | – | 14.3 | – | –
SMILES | GSH fluor | PGE2 EP2 inh | Efa HMGR inh | Avidin bead fluor | EP2 mod
COc1ccccc1C(c1nnnn1C(C)(C)C)N1CCCc2ccccc21 (stereo unspecified) | – | – | – | – | 67.5!
Cc1ccc(C)c2[nH]c(=O)c(CN(Cc3ccc4c(c3)OCO4)S(=O)(=O)c3ccc(F)cc3)cc12 | · | – | · | · | –
c1cnc(N2CCN(c3nc4ccccc4n4cnnc34)CC2)nc1 | – | – | – | – | –
CC(C)C(OC(=O)c1cc2sccc2n1C)C(=O)NCc1ccc(F)cc1 (stereo unspecified) | · | – | · | · | –
O=C(CCCN1C(=O)c2ccccc2C1=O)Nc1nncs1 | – | – | – | – | –
O=C(Cn1cc(C(=O)C(F)(F)F)c2ccccc21)N1CCOCC1 | – | – | 14 | – | –
CCCC(c1nnnn1Cc1cccs1)N1CCN(C2CCCC2)CC1 (stereo unspecified) | – | – | – | 117 | –
COc1cc(C(=O)Nc2cccc(-c3cn4cccnc4n3)c2)cc(OC)c1OC | – | – | – | – | –
COc1cc(C(=O)OCC#N)ccc1OCc1c(C)noc1C | · | – | · | – | –
Cc1ccc(S(=O)(=O)N2CCN(S(=O)(=O)c3ccc(C)cc3)C2c2ccccc2)cc1 | – | – | – | · | –
Cc1nn(-c2ccc(Cl)cc2)c(=O)c2ccccc12 | – | – | – | – | –
Cc1ccc(C)n1Cc1ccccc1Cl | – | – | – | – | 64.7
CC[n+]1c(/C=C2/C=C(C)CC(C)(C)C2)sc2ccc(OC)cc21 | – | – | – | 95 | –
CCCCn1c(SCC(=O)N2CCC(C)CC2)nc2cc(S(N)(=O)=O)ccc21 | – | – | – | – | –
CCOC(=O)C1CCCN(Cc2c(Cl)cccc2Cl)C1 (stereo unspecified) | – | – | – | – | 61
CC1CN(C(=O)c2cccc(S(=O)(=O)Nc3ccc(Cl)cc3)c2)CC(C)O1 (stereo unspecified) | – | – | 24.2 | – | –
Cc1cc2c(C)ccc(C)c2nc1SCC(=O)O | · | – | · | · | 79
CC(NC(=O)/C(=C\c1cccs1)NC(=O)c1ccccc1)C(=O)O (stereo unspecified) | · | – | · | · | –
